In PubChem BioAssay (NCI) one finds growth data, which are given here for 40 compounds.

The panel holds about 83,000 compounds, 20% with a hit somewhere; the sample as a whole holds those more often.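 Values shown are percent growth following 48 h exposure of cells in 96-well plates to a single concentration of compound; below 10 was considered active.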 Unmarked numbers belong to inactive results. Calls of active or inactive are those of the source.

The test relates to HL-60(TB) leukemia. Put plainly: NCI-60 one-dose screen, 48 h (100 = growth as untreated, 0 = no growth, -100 = all killed). Conditions: 10 µM unless noted.
In the case of `O=P(O)(O)OCC1OC(n2cnc3c(NCc4ccccc4)ncnc32)C(O)C1O` (stereo not given), the growth was 26.8%.

As for `Cc1ccc(S(=O)(=O)n2cc(CNc3ccc(N4CCOCC4=O)cc3)c3ccccc32)cc1`, the growth is 66.7%.

`CNC(=O)c1cc(Oc2ccc3nc(NC(=O)Nc4ccc(Cl)cc4)sc3c2)ccn1`: the growth is 98.9%.

On to `Cc1ccc(/C=C2\COc3ccc(O)cc3C2=O)cc1`, for which the growth is -31.7% (active).

Take `ICCC(c1ccccc1)(c1ccccc1)c1ccccc1`: the growth was 43.4%.

Consider `CC(C)C1CCCCC1O` (stereo not given), for which the growth was 193%.

`O=[N+]([O-])c1ccc(-c2nc(-c3ccccc3)c(-c3ccccc3)n2-c2ccccc2)cc1`: the growth is -16.4% (active).

Turning to `CCCCCCCCCCCCCCCC[N+]1(C)CCCC1c1cccnc1` (stereo not given), the growth is 1.61% (active).

Regarding `N#Cc1cnc2cc(OC[C@H](O)CO)c(NC(=O)CC3CSSC3)cc2c1Nc1ccc(OCc2cccc(F)c2)c(Cl)c1`, the growth was -83.4% (active).

Turning to `FC(F)(F)c1cn(CCN2CCOCC2)c2ncnc(Cl)c12`, the growth is -68.6% (active).

Take `CCC#CC[C@H](O)C/C=C1/C(=O)C=C[C@@H]1C/C=C\CCCC(=O)OC`: the growth is 2.22% (active).

Take `CCOC(=O)c1c(C)nc2c(c1N)/C(=C/c1ccccn1)C(=O)N2Cc1ccccc1`: the growth was -5.96% (active).

`C=C(C)[C@@H]1CC[C@]2(N=C=O)CC[C@]3(C)[C@H](CC[C@@H]4[C@@]5(C)Cc6c([nH]c7ccccc67)C(C)(C)[C@@H]5CC[C@]43C)[C@@H]12`: the growth is 46.2%.

With `C=C1C(=O)O[C@H]2[C@H]1CC/C(CNC(=O)/C=C/c1cc(OC)c(OC)c(OC)c1)=C\CC[C@@]1(C)O[C@@H]21`, the growth is -33.3% (active).

Consider `CCCCCCCCCCCCCCCCCCOCC(COP(=O)([O-])OCC[N+](C)(C)C)OC` (stereo not given), for which the growth was 46.4%.

Regarding `CCOC(=O)C(CCC1=NC(C)(C)CC(C)O1)C(=O)OCC` (stereo not given), the growth was 56.4%.

As to `O=C1/C(=C/c2ccccc2)CN(C(=O)c2cccnc2)C/C1=C\c1ccccc1`, the growth is -8.8% (active).

For the compound `CCOc1ccccc1NC(=O)CCC(=O)OC`, the growth was 78.7%.

For the compound `Cc1ccc(C(CC(=O)O)c2c(C)[nH][nH]c2=O)cc1` (stereo not given), the growth is 98.8%.

In the case of `COc1cc2ncnc(Nc3ccc(S(=O)(=O)Nc4nccs4)cc3)c2cc1OCCCN1CCCC1`, the growth was 109%.

As for `CC(C)(O)CC(=O)NCCn1ccc2ncnc(Nc3ccc(Oc4cccc(C(F)(F)F)c4)c(Cl)c3)c21`, the growth was 2.51% (active).

Regarding `Cc1ccsc1C(NC(=O)c1ccccc1)c1cc(Cl)c2cccnc2c1O` (stereo not given), the growth is 12.4%.

As for `Cc1ccc(/C=C(\C#N)n2nnc3cc(Cl)c(Cl)cc32)cc1`, the growth is 1.4% (active).

For the compound `CC(=S)Nc1ccccc1`, the growth is 103%.

Regarding `COc1ccc(/C=C(\C#N)c2cc3ccccc3n2S(C)(=O)=O)cc1`, the growth is 89.6%.

Consider `NNC(=O)c1nc2ccccc2[nH]1`, for which the growth is 101%.

Regarding `COc1ccc(/C=C2\CN(C(=O)C(Cl)Cl)C/C(=C\c3ccc(OC)cc3)C2=O)cc1`, the growth is -11.9% (active).

Turning to `CCCCCCNC(=O)Oc1ccc(/C(=C(\C)c2ccccc2)c2ccc(OCCN(CC)CC)cc2)cc1`, the growth is 9.56% (active).

`CCc1nc(N)nc(N)c1-c1ccc(Cl)cc1`: the growth is 51.3%.

As to `CC(=O)Nc1nc(C)c(C(=O)NNC(=O)Nc2ccccc2)s1`, the growth is 108%.

For `CCn1c(=O)c(C(=O)NCCCO)c(O)c2ccccc21`, the growth was 90.5%.

As to `CCCCCCCCCCCCCCCCCC(=O)[O][Sn]([CH2]CCC)([CH2]CCC)[CH2]CCC`, the growth is -18.5% (active).

For the compound `Cc1cnc(NC(=O)C(Cc2ccccc2)NC(=O)c2ccccc2)s1` (stereo not given), the growth is 38.7%.

In the case of `Cc1ccc(NC(=O)c2ccccc2Cl)cc1`, the growth is 86.1%.

`COc1cc2nc(C(=O)N3CCCCC3)cc(Nc3ccccc3)c2cc1OC`: the growth was 96.8%.

In the case of `COc1cccc(-c2nn(-c3ccccc3)cc2-c2ccnc(NCCNC(=O)c3ccccc3)c2)c1`, the growth is 25.2%.

For the compound `COc1ccc(N2C(=O)C3c4[nH]c5ccc(OCc6ccccc6)cc5c4C4CCC(C(C)C)CC4C3C2=O)cc1` (stereo not given), the growth is 68.9%.

In the case of `OC(CCC(O)(c1ccccc1)c1ccccc1)(c1ccccc1)c1ccccc1`, the growth was -21.7% (active).

On to `Clc1nn2c(Cn3cnc4c(NCc5ccccc5)ncnc43)nnc2c2ccccc12`, for which the growth is 23%.

For the compound `O=C(O)CCN1C(=O)/C(=C/C(Cl)=C/c2ccccc2)SC1=S`, the growth was 5.78% (active).
